In PubChem BioAssay (NCI):
Compounds without any hit were thinned out: in the full panel of roughly 79,000, 15% have a hit. Cut-off read from the data, not from the text of the source: active = growth inhibition above about 70%; inactive = the rest.

Legend:
[1] = NCI Yeast Anticancer Drug Screen. Data for the rad50 strain (AID 155);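 note: 0% = growth of vehicle-only cultures of the same strain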; settings: S. cerevisiae rad50 strain growth inhibition; at 50.0 µM; stronger effect = higher value
Outline: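 DNA repair mutant yeast, compound exposure, growth read-out; inhibition is taken relative to vehicle.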

[2] = NCI Yeast Anticancer Drug Screen. Data for the mec2-1 strain (AID 157); settings: S. cerevisiae mec2-1 strain, at 50.0 µM, stronger effect = higher value
Outline: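 Compounds were applied to mec2-1 yeast cells. Their growth was then compared with that of vehicle-treated cultures to give growth inhibition.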

[3] = NCI Yeast Anticancer Drug Screen. Data for the sgs1 mgt1 strain (AID 161);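 note: 0% = growth of cultures given vehicle only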; settings: S. cerevisiae sgs1 mgt1 strain, at 50.0 µM, stronger effect = higher value
Outline: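 Compounds are added to genetically altered yeast, and growth is compared with cultures given vehicle alone to give percent inhibition.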

[4] = NCI Yeast Anticancer Drug Screen. Data for the cln2 rad14 strain (AID 165);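 note: 0% = growth equal to vehicle treated cultures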; settings: S. cerevisiae cln2 rad14 strain, at 50.0 µM, stronger effect = higher value
Outline: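 Strain: cln2 rad14 yeast, altered in cell cycle control and DNA damage repair. Read-out: growth inhibition vs vehicle.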

[5] = NCI Yeast Anticancer Drug Screen. Data for the bub3 strain (AID 167); settings: S. cerevisiae bub3 mutant strain, at 50.0 µM, stronger effect = higher value
Outline: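 In this screen, a yeast mutant lacking normal mitotic checkpoint function is challenged with compound. Relative growth versus vehicle gives the inhibition value.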

[6] = NCI Yeast Anticancer Drug Screen. Data for the mlh1 rad18 strain (AID 175); settings: S. cerevisiae mlh1 rad18 strain growth inhibition; at 50.0 µM; stronger effect = higher value
Outline: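 A repair-deficient yeast strain is exposed to test compound, and growth is scored relative to vehicle-treated controls.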

Measured: growth inhibition

O=C(N/N=C1\C(=O)N(c2nccs2)C(=O)C(=O)C1c1nc2ccccc2s1)c1ccccc1O (stereo unspecified)
inactive: [1] 23.1% | [2] 16.9% | [3] 20.4% | [4] 30.1% | [5] 4.5% | [6] 34.1%

O=C(OCC1OCOC(COC(=O)c2ccccc2)C(OC(=O)c2ccccc2)C1OC(=O)c1ccccc1)c1ccccc1 (stereo unspecified)
inactive: [1] 9.85% | [2] 8.35% | [3] -4.6% | [4] -13.8% | [5] -0.65% | [6] 19.6%

CC(=O)Oc1ccc2c(c1)oc1c3ccc(OC(C)=O)cc3n(C)c(=O)c21
inactive: [1] -20.1% | [2] -44.8% | [3] -16% | [4] -4.3% | [5] -7.95% | [6] -23.4%

C(=N/N=C(/C(=N/N=C/c1ccccc1)c1ccccc1)c1ccccc1)\c1ccccc1
inactive: [1] 26.6% | [2] 5% | [3] 33.3% | [4] 8.4% | [5] 11.9% | [6] 5.45%

OC(COc1c2ccccc2nc2ccccc12)CN1CCN(c2ccccc2)CC1 (stereo unspecified)
inactive: [1] 21.9% | [2] -5.45% | [3] 6.5% | [4] 9% | [5] 0.9% | [6] 19.9%

CCc1cccc(C(=O)O)c1N
inactive: [1] 26.4% | [2] 5.75% | [3] 15.7% | [4] 3.65% | [5] -3.75% | [6] 0.9%

[O-][n+]1ccccc1/C=C/c1cccc[n+]1[O-]
inactive: [1] -30.1% | [2] -31.1% | [3] -7.55% | [4] -22% | [5] -0.85% | [6] -18.4%

CC(=O)OC(C)N(C(C)=O)c1ncc([N+](=O)[O-])s1 (stereo unspecified)
inactive: [1] -21.8% | [2] 2.4% | [3] -2.95% | [4] -14.3% | [5] 46.5% | [6] 4.55%

O=[N+]([O-])c1ccc(F)cc1C(F)(F)F
inactive: [1] 19.1% | [2] -17.4% | [3] 32.4% | [4] -10.2% | [5] 0.2% | [6] 43.5%

N#Cc1ccc(C=NC23CC4CC(CC(C4)C2)C3)cc1
inactive: [1] -12% | [2] -10% | [3] -6.7% | [4] 2.4% | [5] -2% | [6] -4.1%

CCOC/N=C(/N)NC#N
inactive: [1] 25.6% | [2] 2.35% | [3] 10.8% | [4] 13.1% | [5] -3.4% | [6] 33.1%

CC(CNC(=O)c1ccccc1)(CNC(=O)c1ccccc1)[N+](=O)[O-]
inactive: [1] 8.95% | [2] 1.35% | [3] -3.2% | [4] 6.75% | [5] 0.8% | [6] 3.85%

O=C1C(Cl)=C(Cl)C(=O)N1c1ccccc1Cl
inactive: [1] 42.5% | [2] 23.6% | [3] 36.5% | [4] 43.9% | [5] 34.7% | [6] 55.5%

COC(=O)/C=C(/C(=O)OC)C1(C)c2cc(C(=O)OC)c(C(=O)OC)c(N)c2C(=N)N1c1ccccc1 (stereo unspecified)
inactive: [1] -3.75% | [2] 25.9% | [3] 1% | [4] -12.4% | [5] -5.15% | [6] -0.9%

O=C(Nc1ccccc1[N+](=O)[O-])Oc1ccc(-c2ccccc2)cc1
inactive: [1] 9.05% | [2] 5.75% | [3] 9.05% | [4] -7.65% | [5] 46.4% | [6] -28.9%

C[Si](C)(COC(N)=O)Cc1ccccc1
inactive: [1] -28.1% | [2] -12.6% | [3] -15.5% | [4] -1.2% | [5] -10.6% | [6] -32%

CCN(CC)C(=O)c1ccc(C)c(N=NN(C)C)c1
inactive: [1] -5.7% | [2] -36.2% | [3] -20.9% | [4] -0.15% | [5] -19.9% | [6] -8.75%

CC(=O)OC/C=C1/CC[C@H]2[C@@H]3CCC4=CC(=O)CC[C@]4(C)[C@H]3[C@@H](O)C[C@]12C
inactive: [1] 26.4% | [2] -4.25% | [3] 8.65% | [4] -31.4% | [5] 13.4% | [6] 26.9%

Cc1nc(-n2nc(-c3ccccc3)cc2-c2ccccc2)sc1C(/C=C/c1ccc([N+](=O)[O-])cc1)=N/NC(N)=S
inactive: [1] 18.6% | [2] 7.15% | [3] 12.7% | [4] -18.3% | [5] 44.4% | [6] 33.7%

COC(=O)c1cccc(C)c1C(=O)c1ccc(C)cc1C
inactive: [1] 9.65% | [2] 26.6% | [3] 53.1% | [4] -22.5% | [5] 57.8% | [6] 57.2%

N#C/C(=C/n1c(=S)[nH]c2ccc([N+](=O)[O-])cc21)C(N)=O
inactive: [1] -53.3% | [2] -41% | [3] -50.4% | [4] 2.15% | [5] -24% | [6] -70.9%

CCN(CC)CCOC(=O)COc1ccc(Cc2ccccc2)cc1
inactive: [1] 14.7% | [2] 3.55% | [3] 14.3% | [4] 15.6% | [5] -9.4% | [6] 11.3%

CC(C)=CCc1c(C)cc2cc3c(c(O)c2c1O)C(O)=CC(=O)C3(CC=C(C)C)C/C=C(\C)CO (stereo unspecified)
inactive: [1] 54.6% | [2] 37% | [3] 52.5% | [4] 47.2% | [5] 48.9% | [6] 46.1%

O=C(/C=C\c1ccccc1)OCC(=O)c1ccc(-c2ccccc2)cc1
inactive: [1] -20.1% | [2] -2.3% | [3] 1.9% | [4] -34.3% | [5] 1.1% | [6] 4.4%

COc1cccc(C(=O)NNC(=O)c2cccc(OC)c2)c1
inactive: [1] -1.5% | [2] -15.9% | [3] -9.35% | [4] 9.55% | [5] -1.9% | [6] -1.85%

OCCCOC(c1ccccc1)(c1ccccc1)c1ccccc1
inactive: [1] -22.9% | [2] -29.4% | [3] -30.2% | [4] 1.55% | [5] -49.8% | [6] -12.9%

CN(c1nc(=[N+](C)C)ss1)C1CCCCC1
inactive: [1] 9.4% | [2] 17.2% | [3] 16.1% | [4] -39.5% | [5] -12.8% | [6] 15.2%

CC1CCC2(C)OC1OC2CN (stereo unspecified)
inactive: [1] 1.15% | [2] 2.85% | [3] -2.2% | [4] -0.55% | [5] 0.3% | [6] -4.65%

CCCCCCC(=O)O
inactive: [1] 0.75% | [2] -16.4% | [3] -4.85% | [4] -30.3% | [5] -0.1% | [6] 9.9%

COc1ccc(/C=C2\N=C(N/N=C\C(O)C(O)C(O)C(O)CO)NC2=O)cc1 (stereo unspecified)
inactive: [1] -7.3% | [2] -0.3% | [3] 9.2% | [4] 5.45% | [5] -3.8% | [6] -49.8%

NC(=O)c1nnc2ccc(F)cc2c1N
inactive: [1] -35.2% | [2] -37% | [3] -23.2% | [4] -2.55% | [5] -9.35% | [6] -27.2%

COC1=CC(=O)C(Cc2ccc3c(c2)OCO3)=CC1=O
inactive: [1] 13.2% | [2] 24.6% | [3] 15.7% | [4] -9.45% | [5] 3.1% | [6] 34.5%

Nc1nc(C(F)(F)F)nc(N)c1N
inactive: [1] 7.6% | [2] 11% | [3] 15.1% | [4] 3.2% | [5] -5.95% | [6] 14.6%

CC1(C)CN(CCC#N)C(c2ccc([N+](=O)[O-])cc2)O1 (stereo unspecified)
inactive: [1] 2.95% | [2] 3.3% | [3] 8.1% | [4] -9.4% | [5] 14% | [6] -14.8%

CCOC(=O)c1nnc(-c2ccccc2)nc1Cl
inactive: [1] -2.55% | [2] 3.45% | [3] 0.15% | [4] -12.9% | [5] 3.7% | [6] 4%

CC(C)(C)NC(=O)NCc1ccccc1Cl
inactive: [1] 2.9% | [2] -8.1% | [3] -2.7% | [4] -52.5% | [5] -0.75% | [6] -8.35%

CCC1CCN=C(NS(=O)(=O)c2cc(C)c(Cl)cc2S)N1 (stereo unspecified)
inactive: [1] -29.8% | [2] -5.25% | [3] -25.2% | [4] -18.1% | [5] 4.9% | [6] -33%

CCCCB1OB(CCCC)OB(CCCC)O1
inactive: [1] -1.65% | [2] -17.8% | [3] -6.2% | [4] 5.25% | [5] 7.15% | [6] 4.25%

CCCC(O)C(=O)C(CCC)N(CC)CC (stereo unspecified)
inactive: [1] 2.5% | [2] -6.85% | [3] 6.65% | [4] 18.7% | [5] 11.1% | [6] -4.9%

N#CC(NCc1ccccc1)C(O)c1ccccc1 (stereo unspecified)
inactive: [1] 17.8% | [2] 11% | [3] 2.25% | [4] 16.8% | [5] 9.25% | [6] 11.9%

CC1CN(c2nc3ccccc3o2)C(C)CN1c1nc2ccccc2o1 (stereo unspecified)
inactive: [1] -7.15% | [2] 5.6% | [3] -9.1% | [4] 11.8% | [5] 9.9% | [6] -12.3%
